In ChEMBL document CHEMBL3433997, “St. Jude Leishmania screening dataset” (2016):

Experiments:
Format in all cases: functional
[1] = molecular target: Solute carrier family 2, facilitated glucose transporter member 1 (Homo sapiens) (UniProt P11166); assay: ST_JUDE_LEISH: Cytotoxicity at 2uM final concentration against transgenic Leishmania Mexicana promastigotes LmGLUT1 that are glucose transport deficient and complemented with the human glucose transporter GLUT1. Activity is measured by DNA content using SYBR green in vitro
Chain of Solute carrier family 2, facilitated glucose transporter member 1 (Homo sapiens) (P11166 whole entry): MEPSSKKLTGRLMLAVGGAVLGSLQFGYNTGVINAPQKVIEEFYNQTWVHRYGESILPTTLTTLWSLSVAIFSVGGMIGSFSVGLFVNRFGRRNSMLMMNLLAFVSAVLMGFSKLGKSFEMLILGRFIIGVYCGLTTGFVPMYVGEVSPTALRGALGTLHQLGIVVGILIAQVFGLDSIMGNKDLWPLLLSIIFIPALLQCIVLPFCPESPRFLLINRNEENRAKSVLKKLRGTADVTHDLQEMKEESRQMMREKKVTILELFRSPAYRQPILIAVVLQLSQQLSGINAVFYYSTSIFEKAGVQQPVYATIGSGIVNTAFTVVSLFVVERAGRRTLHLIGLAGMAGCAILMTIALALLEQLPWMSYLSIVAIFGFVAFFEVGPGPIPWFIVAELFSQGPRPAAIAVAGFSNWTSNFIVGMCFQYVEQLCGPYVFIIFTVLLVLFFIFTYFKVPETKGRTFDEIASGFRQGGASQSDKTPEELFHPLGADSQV

[2] = molecular target: Hexose transporter 1 (Plasmodium falciparum) (UniProt O97467); assay: ST_JUDE_LEISH: Cytotoxicity at 2uM final concentration against transgenic Leishmania Mexicana promastigotes LmPfHT that are glucose transport deficient and complemented with the Plasmodium falciparum hexose transporter. Activity is measured by DNA content using SYBR green in vitro
[3] = molecular target: Glucose transporter (Leishmania mexicana) (UniProt O61059); assay: ST_JUDE_LEISH: Cytotoxicity at 2uM final concentration against transgenic Leishmania Mexicana promastigotes LmGT2 that are glucose transport deficient and complemented with the L. Mexicana glucose transporter 2. Activity is measured by DNA content using SYBR green in vitro

Compound	inhibition [1]	inhibition [2]	inhibition [3]
CC(C)(C)NC(=O)C(c1ccc(F)cc1)N(C(=O)c1ccc(CN2CCOCC2)o1)c1ccc(C2CCCCC2)cc1 (centres undefined)	2.43%	2.31%	0.51%
CCOc1cc(C(=O)Nc2ccc3nc(N4CCN(C)CC4)cc(C)c3c2)cc(OCC)c1OCC	3.11%	3.76%	1.63%
Cc1ccc(CN2CCN(Cc3cccc(NC(=O)c4cccs4)c3)CC2)cc1C	2.28%	2.39%	1.91%
CC(C)(C)n1nnnc1C(c1cccnc1)N(Cc1ccccc1)Cc1ccc(Cl)cc1 (centres undefined)	2.8%	10.2%	2.8%
CC(C)[C@H](NC(=O)c1ccc(O)c(-c2cccc(C(F)(F)F)c2)c1)C(=O)NC1CCCc2ccccc21 (some centres undefined)	3.9%	2.89%	0.81%
c1cc2[nH]c(CCCCc3nc4cc(C5=N[C@H]6CCCC[C@H]6N5)ccc4[nH]3)nc2cc1C1=N[C@H]2CCCC[C@H]2N1	10.1%	9.08%	8.87%
O=C(Nc1ccc(Cl)cc1)Nc1cccc(CCNCc2ccccc2)c1	0.95%	0.57%	1.38%
O=C(Nc1cccnc1)c1cc(-c2cccnc2)nc2ccc(Br)cc12	7.01%	1.51%	-1.18%
CN(C)CCNc1cc(-c2cccnc2)nc(-c2ccncc2)n1	-1.31%	-1.16%	-1.09%
SC(=Nc1ccc2c(c1)OCCO2)NN=Cc1ccccn1	-0.28%	-0.16%	8.54%
O=C(NC(c1ccc(Cl)cc1)c1ccc2cccnc2c1O)c1ccccc1 (centres undefined)	0.27%	-0.02%	-2.91%
O=C(Cn1c(CCc2cccc(F)c2F)cc(=O)c2cccnc21)N(CCn1ccnc1)Cc1ccc(-c2ccc(C(F)(F)F)cc2)cc1	-0.44%	1.8%	-1.45%
OCc1ccc(-c2cncc(Nc3ccc(F)c(Cl)c3)c2)cc1	3.7%	4.21%	1.04%
CC(=O)c1ccc(NC(=O)CSc2nc(-c3ccccc3Cl)ns2)cc1	2.79%	10.3%	9.72%
CCC(=O)NC(c1ccco1)c1cc(Cl)c2cccnc2c1O (centres undefined)	12.9%	12.3%	10.7%
COc1ccc(CNCCCCCNCc2ccc(Cl)c(Cl)c2)cc1Cl	3.98%	3.58%	1.38%
N=c1n(Cc2ccccc2)c2ccccc2n1CC(O)c1ccc(Cl)cc1 (centres undefined)	1.36%	2.09%	1.14%
CCc1cn2c3c(cc(C(=O)N[C@@H](Cc4ccccc4)[C@H](O)CNC(C)C)cc13)N(C)S(=O)(=O)C2	-2.02%	-1.87%	0.06%
CCCCc1cc(NCc2ccncc2)nc(Nc2ccc(OC)cc2)n1	12.9%	5.76%	3.3%
Oc1ccc(CCNc2nc(NCCCOc3ccccc3-c3ccc(F)cc3)nc(N3CCNCC3)n2)cc1	13.3%	14.8%	9.28%
CC(C)(C)CNCC(C)(C)c1nc(-c2ccc(Cl)c(O)c2)c(-c2ccncc2)[nH]1	-1.13%	0%	-1.37%

Compound	inhibition [1]	inhibition [2]	inhibition [3]
Cn1c(Nc2cc(C(C)(C)C)on2)nc2cc(Nc3ccnc(Nc4ccc(CS(C)(=O)=O)cc4)n3)ccc21	1.46%	1.48%	2.34%
CCc1cn2c3c(cc(C(=O)N[C@@H](Cc4cc(F)cc(F)c4)[C@H](O)CNC4CC4)cc13)N(C)S(=O)(=O)CC2	3.44%	2.48%	3.48%
Cc1noc(C)c1S(=O)(=O)N(C)Cc1ccc(-c2ccc(Cl)cc2)o1	1.57%	1.24%	-2.43%
COc1ccc2nccc([C@@H](O)CN3CCC(NC[C@H](Cc4ccccc4)NC(=O)OC(C)(C)C)CC3)c2c1	3.73%	2.02%	2.75%
CCCC(C)Nc1nc(C)cc(N[C@@H](Cc2ccccc2)C(=O)NCc2cccc(F)c2)n1 (some centres undefined)	4.14%	4.96%	2.68%
COc1cc(NC(=O)/C=C/c2ccc(-c3ccccc3)cc2)ccc1OCCN(C(C)C)C(C)C	60.5%	55.8%	23.4%
COc1ccc(NC(=O)[C@H](Cc2ccccc2)Nc2cc(C)nc(NCCc3ccccc3OC)n2)cc1	-0.03%	-1.38%	-0.97%
COc1ccc2nccc(N/N=C/c3ccc([N+](=O)[O-])cc3)c2c1	-1.64%	-1.77%	3.94%
CCc1cccc(C)c1-n1nc(-c2cc(C(C)(C)C)oc2C)cc1N	2.34%	1.75%	0.33%
COc1ccc(-c2ccc(NC(=O)c3ccc(C#N)cc3)cc2)cc1CN1CCNCC1	10.9%	7.81%	5.48%
O=S(=O)(Nc1cccc(CCN2CCCCC2CCN2CCCC2)c1)c1ccc2ccccc2c1 (centres undefined)	0.63%	-0.31%	-3.3%
COc1ccc(-c2ccc(CNCc3ccccc3)cc2)cc1S(=O)(=O)NCCN1CCCC1	4.97%	1.92%	-1.36%
Cn1c(Nc2cc(C(C)(C)C)on2)nc2cc(Nc3ccnc(Nc4cccc(CS(C)(=O)=O)c4)n3)ccc21	0.14%	2.81%	-0.39%
COc1ccc(NC(=O)CCNc2cc(C)nc(NCc3cccc(C)c3)n2)cc1	-0.09%	0.43%	-1.14%
CC1(C)CCC(=Cc2ccc(Cl)cc2)CC1(O)Cn1ccnc1 (centres undefined)	11.7%	6.85%	3.82%
CCCN(CCC)CC(O)COc1ccccc1C(=O)Nc1ccccc1 (centres undefined)	1.49%	1.09%	-5%
O=C(Nc1ccc(OC2CCN(Cc3ccccc3)CC2)c(Cl)c1)c1ccsc1	2.2%	2.35%	2.24%
CCCNC(=O)c1ccnc(-c2ccc(CNC3Cc4ccccc4C3)cc2)c1	1.45%	1.35%	-0.22%
O=C(NNC(=O)c1ccc(CN2CCC(c3nc4ccccc4[nH]3)CC2)cc1)Nc1ccc(Oc2ccccc2)cc1	2.4%	2.34%	1.36%
Cc1ccccc1C1CCN(C2CCC(NC(=O)/C=C/c3cccc(F)c3F)CC2)CC1 (centres undefined)	5.69%	4.6%	6.25%
CC(C)NCc1ccc(-c2cccc(-c3nc4ccccc4[nH]3)c2)cc1	13.3%	11.8%	10.3%

Compound	inhibition [1]	inhibition [2]	inhibition [3]
CN=C(N)c1ccc(NC(=O)C=Cc2ccc(C(=O)Nc3ccc(C(N)=NC)cc3)cc2)cc1	9.91%	15.9%	4.6%
Cc1cc(N/N=C/c2cccc([N+](=O)[O-])c2)c2ccccc2n1	1.39%	1.27%	4.98%
Nc1ncc(-c2ccccc2)cc1/C=C/c1cccnc1	0.64%	-2.47%	0.23%
O=C(Nc1ccc(C(F)(F)F)cc1)c1cccc(S(=O)(=O)NC2CCN(Cc3ccccc3)C2)c1 (centres undefined)	4.37%	3.64%	3.95%
COc1ccc2ncc(F)c(CCN3CC[C@H](NCc4cc5c(s4)CCCN5)[C@H](O)C3)c2n1	9.63%	15.1%	2.43%
Cc1cc(N2CCCN(CC3CCCCC3)CC2)nc(Nc2ccc(Br)cc2)n1	1.81%	6.86%	-2.12%
FC(F)(F)c1ccc2[nH]c(-c3cccc(-c4cccc(CNCC5CCCO5)c4)c3)nc2c1 (centres undefined)	4.7%	3.63%	3.26%
COc1ccc(CCNc2nc(SCc3ccccc3Cl)nc3ccccc23)cc1OC	1.6%	3.03%	1.42%
CCc1cn2c3c(cc(C(=O)N[C@@H](Cc4ccccc4)[C@H](O)CNC4CCOCC4)cc13)N(CC(F)(F)F)S(=O)(=O)CC2	2.22%	2.72%	0.88%
CC(C)c1ccc(NC(S)=NN=Cc2ccccn2)cc1	63.9%	88.5%	86.1%
O=C(Nc1cccc(CN2CCCN(CC3CCCCC3)CC2)c1)c1cc2ccccc2s1	1.81%	0.88%	-8.67%
Nc1nc(N)c2c(ccc3nn(C4CCCC4)cc32)n1	10.1%	9.8%	5.28%
Fc1ccc2[nH]c(-c3cccc(-c4cccc(CNCc5cnn(-c6ccccc6)n5)c4)c3)nc2c1	6.56%	8.75%	7.46%
CC(Cc1ccc(OCCN2CCN(c3ccccc3)CC2)cc1)NCC(O)c1cccc(Cl)c1F (centres undefined)	2.22%	0.09%	1.85%
Cc1cc(CN2CC[C@H](NC(=O)c3ccc(Cl)c(Cl)c3)C2)ccc1OCCN1CCNCC1	-0.62%	0.59%	0.3%
O=C(/C=C/c1ccc(Cl)cc1Cl)NCCCCCN1CCC(c2c[nH]c3ccccc23)CC1	-2.21%	0.6%	1.57%
COc1ccc(Nc2nccc(N3CCC(NC(=O)Nc4cc(C)ccc4C)C3)n2)cc1 (centres undefined)	10.3%	7.52%	9.76%
O=c1c2ccccc2[nH]c2nc3ccccc3c(Nc3ccccc3)c12	10.2%	12.5%	8.59%
COc1cccc2c(NCCNc3ccnc4c(OC)cccc34)ccnc12	6.77%	6.99%	7.99%
CCCNc1nc(NCc2c(C)cccc2C)nc(NC(C)(C)C)n1	6.93%	8.23%	1.74%
COc1ccc(CNCc2ccccc2)cc1-c1ccc(S(=O)(=O)NCCN2CCCC2)c(C)c1	3.15%	-0.54%	2.34%
